Results taken from PubChem BioAssay (NCI).
About 83,000 compounds went through this panel and 20% of them were active in at least one assay; those are over-represented in the sample as a whole.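 Interpretation: 100, growth as untreated; towards 0, rising growth inhibition; 0, no net growth; 0 to -100, cell death. Compounds scoring below 10 were considered active.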 Calls of active or inactive are those of the source.

Columns and labels:
Experiment in all cases: NCI-60 one-dose screen, 48 h (100 = growth as untreated, 0 = no growth, -100 = all killed)
Details in all cases: 10 µM unless noted
SK-MEL-2 melanoma = system: SK-MEL-2 melanoma
EKVX NSCLC = system: EKVX NSCLC
SN12C renal = system: SN12C renal
UO-31 renal = system: UO-31 renal
TK-10 renal = system: TK-10 renal
ACHN renal = system: ACHN renal
CAKI-1 renal = system: CAKI-1 renal
A498 renal = system: A498 renal
CCRF-CEM leukemia = system: CCRF-CEM leukemia
MOLT-4 leukemia = system: MOLT-4 leukemia

Measured: growth

C/C(=N\Nc1ccc(C(=O)O)cc1)c1cnn(-c2cc(=O)[nH]c3ccc(C)cc23)c1C
inactive: SK-MEL-2 melanoma 106% | EKVX NSCLC 93% | SN12C renal 92.6% | UO-31 renal 67.9% | TK-10 renal 104% | ACHN renal 99.4% | CAKI-1 renal 89.7% | A498 renal 108% | CCRF-CEM leukemia 93% | MOLT-4 leukemia 97.8%

CC(C)(C)c1cc(-c2cc(-c3ccccc3)[nH]c(=O)c2C#N)cc(C(C)(C)C)c1
inactive: SK-MEL-2 melanoma 94.4% | EKVX NSCLC 34.2% | SN12C renal 30.7% | UO-31 renal 24.2% | TK-10 renal 27.6% | ACHN renal 23.3% | A498 renal 21.5% | CCRF-CEM leukemia 68.9% | MOLT-4 leukemia 70.9%
active: CAKI-1 renal -11.5%

COc1ccc(-c2nc3ccc(-c4nnc(SCC(=O)Nc5ccc(/C(C)=N\O)cc5)o4)cc3[nH]2)cc1
inactive: SK-MEL-2 melanoma 76.2% | EKVX NSCLC 95.3% | SN12C renal 80.1% | UO-31 renal 87.5% | TK-10 renal 111% | ACHN renal 85.9% | CAKI-1 renal 96.1% | A498 renal 166% | CCRF-CEM leukemia 55.6% | MOLT-4 leukemia 55.9%

COc1cc(C2CC(c3ccc(C(F)(F)F)cc3)=Nc3c(N)nc(N)nc3N2)ccc1Oc1nc(Nc2ccc(F)cc2)nc(N(C)C)n1 (stereo not given)
inactive: SK-MEL-2 melanoma 59.9% | EKVX NSCLC 44.1% | SN12C renal 50.7% | UO-31 renal 41.6% | TK-10 renal 65.4% | ACHN renal 48.3% | CAKI-1 renal 40.9% | A498 renal 65.6% | CCRF-CEM leukemia 69.4%
active: MOLT-4 leukemia 4.31%

O=CNc1ccc(-n2cnc3cc(-c4ccc(O)cc4)ccc32)cc1
inactive: SK-MEL-2 melanoma 115% | EKVX NSCLC 106% | SN12C renal 71.7% | UO-31 renal 61% | TK-10 renal 108% | ACHN renal 65.4% | CAKI-1 renal 87.3% | A498 renal 135% | CCRF-CEM leukemia 76.4% | MOLT-4 leukemia 77.3%

C[C@@H]1CN(c2ccc3ncc(C#Cc4cncc(C(=O)Nc5ccc(CN6CCN(C)CC6)c(C(F)(F)F)c5)c4)n3n2)C[C@@H](C)O1
active: SK-MEL-2 melanoma -88.4% | EKVX NSCLC -96% | SN12C renal -66.5% | UO-31 renal -99.3% | TK-10 renal -98% | ACHN renal -95.3% | CAKI-1 renal -95.3% | A498 renal -99% | CCRF-CEM leukemia -36% | MOLT-4 leukemia 4.86%

O=C(CSc1nnc(-c2ccc(-c3nc4ccccc4[nH]3)cc2)o1)Nc1ccccc1
inactive: SK-MEL-2 melanoma 91.4% | EKVX NSCLC 93.9% | SN12C renal 79.7% | UO-31 renal 104% | TK-10 renal 106% | ACHN renal 23.1% | CAKI-1 renal 86% | A498 renal 130% | CCRF-CEM leukemia 59% | MOLT-4 leukemia 27.4%

COc1ccccc1Nc1nnc(-c2c[nH]c3ccccc23)o1
active: SK-MEL-2 melanoma -13.6% | CCRF-CEM leukemia 8.16% | MOLT-4 leukemia 1.78%
inactive: EKVX NSCLC 10.2% | SN12C renal 14.5% | UO-31 renal 32.5% | TK-10 renal 22.8% | ACHN renal 23.1% | CAKI-1 renal 22% | A498 renal 81.9%

O=C1Nc2cc(-c3ccc(NS(=O)(=O)c4ccc(C(F)(F)F)cc4)cc3)ccc2/C1=C/c1ccc[nH]1
inactive: SK-MEL-2 melanoma 22.5% | EKVX NSCLC 19.5% | UO-31 renal 31.1% | TK-10 renal 32.5% | ACHN renal 31.1% | CAKI-1 renal 32.9% | A498 renal 28.9% | CCRF-CEM leukemia 18.5%
active: SN12C renal 4.64% | MOLT-4 leukemia 6.52%

Clc1ccccc1Nc1nnc(-c2c[nH]c3ccccc23)o1
inactive: EKVX NSCLC 18.7% | SN12C renal 26.6% | UO-31 renal 33.1% | TK-10 renal 69% | ACHN renal 39.9% | CAKI-1 renal 32.7% | A498 renal 113%
active: SK-MEL-2 melanoma -2.89% | CCRF-CEM leukemia 9.07% | MOLT-4 leukemia 5.42%

Cc1ccc(C(=O)Nc2cccc(C(=O)NC(=S)Nc3ccc(S(N)(=O)=O)cc3)c2)cc1
inactive: SK-MEL-2 melanoma 82.7% | EKVX NSCLC 88.2% | SN12C renal 76.8% | UO-31 renal 69.4% | TK-10 renal 104% | ACHN renal 69.3% | CAKI-1 renal 49.5% | A498 renal 109% | CCRF-CEM leukemia 84.5% | MOLT-4 leukemia 59.2%

CCCCCCCCc1ccc(C(=O)Nc2ccc(C)c(OP(=O)(O)O)c2)cc1
inactive: SK-MEL-2 melanoma 109% | EKVX NSCLC 101% | SN12C renal 95.1% | UO-31 renal 62.4% | TK-10 renal 107% | ACHN renal 103% | CAKI-1 renal 102% | A498 renal 107% | CCRF-CEM leukemia 42.9% | MOLT-4 leukemia 78.3%

CCCCNc1ccc2c3c(cccc13)C(=O)N(c1cccc(-c3nn(-c4ccccc4)cc3-c3nc4ccccc4s3)c1)C2=O
inactive: SK-MEL-2 melanoma 98.1% | EKVX NSCLC 96.4% | SN12C renal 101% | UO-31 renal 70.4% | TK-10 renal 110% | ACHN renal 96.3% | CAKI-1 renal 82.2% | A498 renal 131% | CCRF-CEM leukemia 105% | MOLT-4 leukemia 113%
